# Experimental data: PubChem BioAssay
# For some assays here: Results with a measured potency or affinity are listed apart. The source made the active and inactive calls.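 The calls were made as follows, unless noted: active = calcium signal cut by more than 3 SD below the full-agonist control yet still positive, in both repeats and the earlier primary screen; inactive = the rest.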
# Legend:
# [1] = tested on: TRPC4 beta (transient receptor potential cation channel C4), mouse; test: TRPC4 cation channel opening, retest – cell-based, Fluo4 calcium, HEK293 TRPC4beta/mu-opioid, duplicates, 10 µM, confirmation (AID 2426;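 active = fluorescence ratio normalized to control raised more than 50% in primary screen plus both repeat runs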); details: Fluo4 calcium fluorescence, at 10 µM; hits give high values
# [2] = tested on: transient receptor potential cation channel C4 beta (TRPC4), mouse; test: TRPC4 cation channel opening, second retest – cell-based, second round, Fluo4, HEK293 TRPC4beta/mu-opioid, 1 µM, confirmation (AID 2461;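 active = primary screen active and over 50% activation in each of two duplicate runs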); details: Fluo4 calcium fluorescence, at 1 µM; hits give high values
# [3] = tested on: TRPC4 (transient receptor potential cation channel C4 beta), mouse; test: potentiation of DAMGO EC20 TRPC4 response – cell-based, second round, Fluo-4, HEK293 TRPC4beta/mu-opioid, 1 µM, confirmation (AID 2554;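 active = primary screen hit whose fluorescence ratio, in both repeats, exceeds the weak agonist control mean by 3 SD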); details: DAMGO EC20, Fluo-4 calcium flux, at 1 µM; hits give high values
# [4] = tested on: TRPC4 beta (transient receptor potential cation channel C4), mouse; test: potentiation of DAMGO EC20 TRPC4 response – cell-based, Fluo-4, HEK293 TRPC4beta/mu-opioid, confirmation (AID 2555;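 active = primary screen hit whose calcium fluorescence ratio, in both repeats, exceeds the weak agonist control mean by 3 SD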); details: DAMGO EC20, Fluo-4 calcium flux, at 10 µM; hits give high values
# [5] = biological target: Short transient receptor potential channel 4 (Mus musculus) (UniProt Q9QUQ5); test: blockers of DAMGO-evoked TRPC4 calcium flux – cell-based, Fluo4, HEK293 TRPC4beta/mu-opioid, confirmation (AID 2636); details: at 10 µM; hits give high values
# [6] = biological target: Short transient receptor potential channel 4 (Mus musculus) (UniProt Q9QUQ5); test: blockers of DAMGO-evoked TRPC4 calcium flux – cell-based, second round, Fluo4, HEK293 TRPC4beta/mu-opioid, 1 µM, confirmation (AID 2637;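 active = calcium signal ratio cut to more than 3 SD under the fully stimulated control mean yet still positive, in both repeats and the primary screen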); details: at 1 µM; hits give high values
# [7] = biological target: Short transient receptor potential channel 4 (Mus musculus) (UniProt Q9QUQ5); test: calcium entry via TRPC4 opening agents – cell-based, HEK293 TRPC4/mu-opioid, Fluo-4 calcium, dose response (AID 434937;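 active = primary screen activator hit with a dose response curve and TRPC4 channel activation at any tested dose; inactive = no activation, no dose response, or not a primary hit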)
# [8] = biological target: Short transient receptor potential channel 4 (Mus musculus) (UniProt Q9QUQ5); test: potentiation of DAMGO-evoked TRPC4 calcium signal – cell-based, HEK293 TRPC4/mu-opioid, Fluo-4 calcium, EC20 DAMGO, dose response (AID 434941;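 active = earlier screen potentiator hit that boosts the TRPC4 ion channel at some dose, with a dose response; inactive = no potentiation, no dose response, or not a prior hit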;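 also: calcium entry triggered by an EC20 dose of DAMGO at the co-expressed mu-opioid receptor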)
# [9] = biological target: Short transient receptor potential channel 4 (Mus musculus) (UniProt Q9QUQ5); test: block of DAMGO-driven TRPC4 calcium entry – cell-based, HEK293 TRPC4/mu-opioid, Fluo-4 calcium, dose response (AID 434942;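 active = primary screen inhibitor hit that blocks the TRPC4 channel at some tested dose, yielding a dose curve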)
# [10] = biological target: Short transient receptor potential channel 6 (Mus musculus) (UniProt Q61143); test: TRPC6 blockade by TRPC4 inhibitor hits – cell-based, HEK293, membrane potential dye, duplicate, selectivity assay for TRPC4 inhibitor project, confirmation (AID 434948;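 active = active in primary screen and both duplicates, each dropping signal beyond three positive-control SD with fluorescence still positive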); details: HEK293 TRPC6, membrane potential dye fluorescence, at 10 µM, stimulated with maximal-effect acetylcholine; hits give high values
# [11] = biological target: Short transient receptor potential channel 6 (Mus musculus) (UniProt Q61143); test: TRPC6 opening by TRPC4 activator hits – cell-based, HEK293, membrane potential dye, duplicate, selectivity assay for TRPC4 activator project, confirmation (AID 434950;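 active = membrane potential signal rise above negative control mean plus 3 SD in both duplicates, also active in the earlier TRPC4 screen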); details: HEK293 TRPC6, membrane potential fluorescence, at 10 µM; activation: hits give high values; outcome: activation
# [12] = biological target: Short transient receptor potential channel 6 (Mus musculus) (UniProt Q61143); test: positive modulators of mouse TRPC6 channel – HEK293 cells, membrane potential dye, duplicate, selectivity assay for TRPC4 potentiator project, confirmation (AID 434952;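 active = compound raising the membrane signal above positive-control mean plus 3 SD in both repeats, and a primary screen hit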); details: HEK293 TRPC6, membrane potential dye fluorescence, at 10 µM, maximal acetylcholine added after compound; hits give high values
# [13] = biological target: Short transient receptor potential channel 4 (Mus musculus) (UniProt Q9QUQ5); test: calcium flux activators in TRPC4/5HT1a cells, counter-screen for TRPC4 activator project, cell-based, second counter screen, HEK293 TRPC4/5HT1a, Fluo-4 (AID 434977;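 active = calcium signal rise above buffer-control mean plus 5 SD in both duplicates, and also a hit in the primary screen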); details: Fluo-4 calcium flux, at 10 µM; hits give high values
# [14] = serotonin-gated TRPC4 signal block – cell-based, second counter screen, HEK293 TRPC4/5HT1a, Fluo-4, counter-screen for TRPC4 inhibitor project, confirmation (AID 434978;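 active = primary screen active whose calcium signal fell more than 3 SD beyond the full-serotonin control mean in both duplicate plates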;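 as to outcome: serotonin given first at submaximal then at maximal dose after compound preincubation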); details: Fluo-4 calcium flux, at 10 µM, serotonin added to trigger calcium flux; hits give high values
# [15] = tested on: TRPC4 (mouse), co-expressed with 5HT1a in HEK293; test: enhancement of serotonin-evoked TRPC4 response – cell-based, second counter screen, HEK293 TRPC4/5HT1a, Fluo-4, counter-screen for TRPC4 potentiator project, confirmation (AID 434979;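 active = signal rise over 3 SD above mean of control wells given weak agonist, in both repeats and first screen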); details: Fluo-4 calcium flux, at 10 µM, serotonin added at its EC20 dose; hits give high values
# [16] = nonspecific calcium rise without TRPC4 – cell-based, HEK293 mu-opioid receptor line, counter-screen for TRPC4 activator project, confirmation (AID 449723;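 active = hit in primary screen, with calcium signal over 5 SD above buffer well mean in both duplicates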;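 also: counter screen cells carry the mu-opioid receptor alone and lack TRPC4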); details: HEK293 mu-opioid cells, Fluo-4 calcium fluorescence, at 10 µM; hits give high values
# [17] = nonspecific potentiation of DAMGO calcium response – cell-based, HEK293 mu-opioid receptor line, counter-screen for TRPC4 allosteric potentiator project, confirmation (AID 449724;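 active = calcium signal rise more than 3 SD above the low-dose agonist control mean, in both duplicate plates and the primary screen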); details: HEK293 mu-opioid receptor cells, Fluo-4 calcium flux, at 10 µM, compound added before EC20 DAMGO stimulus; hits give high values
# Short transient receptor potential channel 4 (Mus musculus), sequence (Q9QUQ5 whole entry, looked up): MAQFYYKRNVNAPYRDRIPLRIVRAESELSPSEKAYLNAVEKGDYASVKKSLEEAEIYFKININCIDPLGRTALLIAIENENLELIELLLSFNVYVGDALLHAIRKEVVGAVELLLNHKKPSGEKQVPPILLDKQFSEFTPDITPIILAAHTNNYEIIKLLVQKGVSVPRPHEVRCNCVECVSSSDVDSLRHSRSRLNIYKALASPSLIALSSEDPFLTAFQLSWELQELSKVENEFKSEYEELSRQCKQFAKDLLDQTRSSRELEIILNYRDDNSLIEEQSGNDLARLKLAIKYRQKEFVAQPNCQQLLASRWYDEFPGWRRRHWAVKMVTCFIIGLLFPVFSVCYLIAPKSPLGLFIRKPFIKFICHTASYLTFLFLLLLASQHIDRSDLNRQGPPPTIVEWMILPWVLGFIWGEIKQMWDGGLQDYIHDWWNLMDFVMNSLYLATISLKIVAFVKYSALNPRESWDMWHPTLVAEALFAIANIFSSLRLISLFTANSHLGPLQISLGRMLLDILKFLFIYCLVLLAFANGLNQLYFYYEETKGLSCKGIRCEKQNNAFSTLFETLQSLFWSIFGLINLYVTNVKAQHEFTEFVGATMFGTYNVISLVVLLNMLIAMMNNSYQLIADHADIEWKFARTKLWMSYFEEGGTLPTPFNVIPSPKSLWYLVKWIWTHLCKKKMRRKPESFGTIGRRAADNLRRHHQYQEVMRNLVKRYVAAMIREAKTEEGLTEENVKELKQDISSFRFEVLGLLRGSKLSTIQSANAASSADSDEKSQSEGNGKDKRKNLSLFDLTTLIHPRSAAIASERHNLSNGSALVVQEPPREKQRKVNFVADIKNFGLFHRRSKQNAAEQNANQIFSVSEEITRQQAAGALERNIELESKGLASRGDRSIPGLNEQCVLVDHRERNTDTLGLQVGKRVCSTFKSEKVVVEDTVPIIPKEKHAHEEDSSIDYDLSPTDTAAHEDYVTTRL
# Short transient receptor potential channel 6 (Mus musculus), sequence (Q61143 whole entry, looked up): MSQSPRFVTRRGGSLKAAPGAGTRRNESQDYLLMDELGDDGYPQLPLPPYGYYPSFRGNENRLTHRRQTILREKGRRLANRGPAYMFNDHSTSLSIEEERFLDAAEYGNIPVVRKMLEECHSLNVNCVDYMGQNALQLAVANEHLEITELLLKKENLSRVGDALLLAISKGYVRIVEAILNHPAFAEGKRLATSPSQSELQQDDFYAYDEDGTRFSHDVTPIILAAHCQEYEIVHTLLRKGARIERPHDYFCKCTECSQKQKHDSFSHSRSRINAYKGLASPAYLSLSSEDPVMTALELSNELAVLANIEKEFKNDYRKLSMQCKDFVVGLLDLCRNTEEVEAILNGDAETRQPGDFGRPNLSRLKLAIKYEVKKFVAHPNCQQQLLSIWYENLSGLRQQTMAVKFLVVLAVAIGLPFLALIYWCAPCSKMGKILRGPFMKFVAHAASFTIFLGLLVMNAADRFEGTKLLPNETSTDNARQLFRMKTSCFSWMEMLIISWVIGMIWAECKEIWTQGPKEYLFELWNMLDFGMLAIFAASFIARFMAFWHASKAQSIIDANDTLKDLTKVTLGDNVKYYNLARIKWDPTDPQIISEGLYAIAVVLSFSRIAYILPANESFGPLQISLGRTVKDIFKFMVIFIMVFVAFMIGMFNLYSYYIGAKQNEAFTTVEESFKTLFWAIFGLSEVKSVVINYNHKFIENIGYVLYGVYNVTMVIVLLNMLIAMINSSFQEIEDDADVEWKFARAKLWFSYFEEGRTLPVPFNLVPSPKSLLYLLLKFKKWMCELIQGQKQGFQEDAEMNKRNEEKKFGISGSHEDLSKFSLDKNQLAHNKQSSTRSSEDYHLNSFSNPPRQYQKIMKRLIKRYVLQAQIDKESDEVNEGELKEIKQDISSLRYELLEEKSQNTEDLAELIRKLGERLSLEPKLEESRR
structure (smiles),measurement,setting,value
CCN(CC)CC(=O)Nc1ccccc1SCC(=O)Nc1ccsc1C(=O)OC,outcome,[1],inactive
same,outcome,[2],inactive
same,outcome,[3],inactive
same,outcome,[4],inactive
same,outcome,[5],inactive
same,outcome,[6],inactive
same,outcome,[7],inactive
same,outcome,[8],inactive
same,outcome,[9],inactive
same,outcome,[10],inactive
same,outcome,[11],inactive
same,outcome,[12],inactive
same,outcome,[13],inactive
same,outcome,[14],inactive
same,outcome,[15],inactive
same,outcome,[16],inactive
same,outcome,[17],inactive
COc1cc(Br)cc(C2C3=C(CCCC3=O)N(c3ccc(F)cc3)C3=C2C(=O)CCC3)c1O,outcome,[1],inactive
same,outcome,[2],inactive
same,outcome,[3],inactive
same,potentiation,[4],29% (active)
same,outcome,[5],inactive
same,outcome,[6],inactive
same,outcome,[7],inactive
same,outcome,[8],inactive
same,outcome,[9],inactive
same,outcome,[10],inactive
same,outcome,[11],inactive
same,outcome,[12],inactive
same,outcome,[13],inactive
same,outcome,[14],inactive
same,potentiation,[15],31.7% (active)
same,outcome,[16],inactive
same,outcome,[17],inactive
CCN(CC)CCN(Cc1cc2ccc(C)cc2[nH]c1=O)C(=S)Nc1ccccc1C(=O)OC,outcome,[1],inactive
same,outcome,[2],inactive
same,outcome,[3],inactive
same,outcome,[4],inactive
same,inhibition,[5],85% (active)
same,outcome,[6],inactive
same,outcome,[7],inactive
same,outcome,[8],inactive
same,outcome,[9],inactive
same,outcome,[10],inactive
same,outcome,[11],inactive
same,outcome,[12],inactive
same,outcome,[13],inactive
same,outcome,[14],inactive
same,outcome,[15],inactive
same,outcome,[16],inactive
same,outcome,[17],inactive
COc1cc(CNC2CCCCCCC2)cc(Br)c1OCC#N,outcome,[1],inactive
same,outcome,[2],inactive
same,outcome,[3],inactive
same,outcome,[4],inactive
same,outcome,[5],inactive
same,outcome,[6],inactive
same,outcome,[7],inactive
same,outcome,[8],inactive
same,outcome,[9],inactive
same,outcome,[10],inactive
same,outcome,[11],inactive
same,outcome,[12],inactive
same,outcome,[13],inactive
same,outcome,[14],inactive
same,outcome,[15],inactive
same,outcome,[16],inactive
same,outcome,[17],inactive
CCOC(=O)c1c(NC(=O)COC(=O)CCOc2ccc(OCC)cc2)sc(C(=O)N(C)C)c1C,outcome,[1],inactive
same,outcome,[2],inactive
same,potentiation,[3],22% (active)
same,potentiation,[4],32% (active)
same,outcome,[5],inactive
same,outcome,[6],inactive
same,outcome,[7],inactive
same,outcome,[8],inactive
same,outcome,[9],inactive
same,outcome,[10],inactive
same,outcome,[11],inactive
same,outcome,[12],inactive
same,outcome,[13],inactive
same,outcome,[14],inactive
same,potentiation,[15],81.1% (active)
same,outcome,[16],inactive
same,outcome,[17],inactive
C(#Cc1ccccc1)C[N+]1(CC#Cc2cccc3ccccc23)CCCC1,outcome,[1],inactive
same,outcome,[2],inactive
same,outcome,[3],inactive
same,outcome,[4],inactive
same,outcome,[5],inactive
same,outcome,[6],inactive
same,outcome,[7],inactive
same,outcome,[8],inactive
same,outcome,[9],inactive
same,outcome,[10],inactive
same,outcome,[11],inactive
same,outcome,[12],inactive
same,outcome,[13],inactive
same,outcome,[14],inactive
same,outcome,[15],inactive
same,outcome,[16],inactive
same,outcome,[17],inactive
O=C1CC(NS(=O)(=O)c2cccs2)CN1c1ccccc1 (configuration not stated),outcome,[1],inactive
same,outcome,[2],inactive
same,outcome,[3],inactive
same,potentiation,[4],14% (active)
same,outcome,[5],inactive
same,outcome,[6],inactive
same,outcome,[7],inactive
same,outcome,[8],inactive
same,outcome,[9],inactive
same,outcome,[10],inactive
same,outcome,[11],inactive
same,outcome,[12],inactive
same,outcome,[13],inactive
same,outcome,[14],inactive
same,potentiation,[15],29.8% (active)
same,outcome,[16],inactive
same,outcome,[17],inactive
CCCn1c(N2CCN(S(=O)(=O)Cc3ccccc3)CC2)nc2ccccc21,outcome,[1],inactive
same,outcome,[2],inactive
same,outcome,[3],inactive
same,potentiation,[4],11% (active)
same,outcome,[5],inactive
same,outcome,[6],inactive
same,outcome,[7],inactive
same,outcome,[8],inactive
same,outcome,[9],inactive
same,outcome,[10],inactive
same,outcome,[11],inactive
same,outcome,[12],inactive
same,outcome,[13],inactive
same,outcome,[14],inactive
same,potentiation,[15],22.3% (active)
same,outcome,[16],inactive
same,outcome,[17],inactive
O=C(Nc1ccc([N+](=O)[O-])cn1)C1CCCCC1,outcome,[1],inactive
same,outcome,[2],inactive
same,outcome,[3],inactive
same,outcome,[4],inactive
same,outcome,[5],inactive
same,outcome,[6],inactive
same,outcome,[7],inactive
same,outcome,[8],inactive
same,outcome,[9],inactive
same,outcome,[10],inactive
same,outcome,[11],inactive
same,outcome,[12],inactive
same,outcome,[13],inactive
same,outcome,[14],inactive
same,outcome,[15],inactive
same,outcome,[16],inactive
same,outcome,[17],inactive
CCN1CCN(c2nc(N)c([N+](=O)[O-])c(Nc3ccc(C)cc3)n2)CC1,outcome,[1],inactive
same,outcome,[2],inactive
same,potentiation,[3],22% (active)
same,potentiation,[4],13% (active)
same,outcome,[5],inactive
same,outcome,[6],inactive
same,outcome,[7],inactive
same,outcome,[8],inactive
same,outcome,[9],inactive
same,outcome,[10],inactive
same,outcome,[11],inactive
same,outcome,[12],inactive
same,outcome,[13],inactive
same,outcome,[14],inactive
same,potentiation,[15],24.9% (active)
same,outcome,[16],inactive
same,outcome,[17],inactive
CCOc1cc(/C=C2\CN(CC)C/C(=C\c3ccc(O)c(OCC)c3)C2=O)ccc1O,outcome,[1],inactive
same,outcome,[2],inactive
same,outcome,[3],inactive
same,outcome,[4],inactive
same,outcome,[5],inactive
same,outcome,[6],inactive
same,outcome,[7],inactive
same,outcome,[8],inactive
same,outcome,[9],inactive
same,outcome,[10],inactive
same,outcome,[11],inactive
same,outcome,[12],inactive
same,outcome,[13],inactive
same,outcome,[14],inactive
same,outcome,[15],inactive
same,outcome,[16],inactive
same,outcome,[17],inactive
COC(=O)c1ccccc1NC(=O)CCC(=O)N1CC(C)Oc2ccc(C)cc21 (configuration not stated),outcome,[1],inactive
same,outcome,[2],inactive
same,outcome,[3],inactive
same,outcome,[4],inactive
same,inhibition,[5],75% (active)
same,outcome,[6],inactive
same,outcome,[7],inactive
same,outcome,[8],inactive
same,outcome,[9],inactive
same,outcome,[10],inactive
same,outcome,[11],inactive
same,outcome,[12],inactive
same,outcome,[13],inactive
same,inhibition,[14],44% (active)
same,outcome,[15],inactive
same,outcome,[16],inactive
same,outcome,[17],inactive
O=C1NC(c2ccccc2)=C(c2nc3ccccc3s2)C(c2ccccc2)N1 (configuration not stated),outcome,[1],inactive
same,outcome,[2],inactive
same,outcome,[3],inactive
same,potentiation,[4],14% (active)
same,outcome,[5],inactive
same,outcome,[6],inactive
same,outcome,[7],inactive
same,outcome,[8],inactive
same,outcome,[9],inactive
same,outcome,[10],inactive
same,outcome,[11],inactive
same,outcome,[12],inactive
same,outcome,[13],inactive
same,outcome,[14],inactive
same,potentiation,[15],24.2% (active)
same,outcome,[16],inactive
same,outcome,[17],inactive
Cc1cc(Cl)cc(Cl)c1OCCCCN(C)C,outcome,[1],inactive
same,outcome,[2],inactive
same,potentiation,[3],22% (active)
same,potentiation,[4],18% (active)
same,outcome,[5],inactive
same,outcome,[6],inactive
same,outcome,[7],inactive
same,outcome,[8],inactive
same,outcome,[9],inactive
same,outcome,[10],inactive
same,outcome,[11],inactive
same,outcome,[12],inactive
same,outcome,[13],inactive
same,outcome,[14],inactive
same,potentiation,[15],23.9% (active)
same,outcome,[16],inactive
same,outcome,[17],inactive
COc1ccc2sc(N(CCCN(C)C)C(=O)c3ccc(S(=O)(=O)N4CCCc5ccccc54)cc3)nc2c1,outcome,[1],inactive
same,outcome,[2],inactive
same,outcome,[3],inactive
same,potentiation,[4],28% (active)
same,outcome,[5],inactive
same,outcome,[6],inactive
same,outcome,[7],inactive
same,outcome,[8],inactive
same,outcome,[9],inactive
same,outcome,[10],inactive
same,outcome,[11],inactive
same,outcome,[12],inactive
same,outcome,[13],inactive
same,outcome,[14],inactive
same,potentiation,[15],80% (active)
same,outcome,[16],inactive
same,outcome,[17],inactive
CCN(CC)CCOC(=O)c1cccc(Br)c1,outcome,[1],inactive
same,outcome,[2],inactive
same,potentiation,[3],14% (active)
same,potentiation,[4],12% (active)
same,outcome,[5],inactive
same,outcome,[6],inactive
same,outcome,[7],inactive
same,outcome,[8],inactive
same,outcome,[9],inactive
same,outcome,[10],inactive
same,outcome,[11],inactive
same,outcome,[12],inactive
same,outcome,[13],inactive
same,outcome,[14],inactive
same,potentiation,[15],8.39% (active)
same,outcome,[16],inactive
same,outcome,[17],inactive
